About 8,800 targets were measured; listed, in parts, are those with a hit and a random draw of the rest. About 0.5% of all pairs of compound and target were hits. A number with no mark means an inactive call.
Tests used:
Assay in all cases: log2 fold change, soluble protein after heating vs DMSO (PISA); higher = thermal stabilisation; K562 lysate, 10 uM; active = over 0.2 and 3.5 SD of the protein, either way, in both replicates (recomputed)
[1] = compound: CCCS(=O)(=O)Nc1ccc(F)c(C(=O)c2c[nH]c3ncc(Cl)cc23)c1F
In short: (§1)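 Log-two fold change in thermal stability relative to solvent controls is reported from duplicates. For each sample, crude K562 extract from dounce-homogenised pellets in PBS pH 7.4 with 1 mM MgCl2, at 1 mg/mL protein, was treated with 10 μM compound for 30 min. Aliquots heated for 3 min across 48°C-58°C were pooled, brought to 0.5% NP-40 at 4°C and cleared at 21,000xg for 90 min. The supernatant was quantified by TMTpro 16plex LC-MS/MS with channel sums equalised.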

[2] = compound: CC[C@@H]1C(=O)N(C)c2cnc(Nc3ccc(C(=O)N[C@H]4CC[C@H](N5CCN(CC6CC6)CC5)CC4)cc3OC)nc2N1C(C)C [volasertib]
In short: as §1

[3] = compound: CCn1cc(-c2ccnc3[nH]c(-c4cccc(CN(C)C)c4)cc23)c(-c2ccc(NC(=O)N(C)C)cc2)n1
In short: as §1

[4] = compound: CN1CCC(CNc2ccc3ncc(-c4cccc(OC(F)(F)F)c4)n3n2)CC1
In short: as §1

[5] = compound: CN1CCN(c2nc(C3=C(c4c[nH]c5ccccc45)C(=O)NC3=O)c3ccccc3n2)CC1 [sotrastaurin]
In short: as §1

[6] = compound: CN1CC[C@H](c2c(O)cc(O)c3c(=O)cc(-c4ccccc4Cl)oc23)[C@H](O)C1 [alvocidib]
In short: as §1

[7] = compound: COc1cc(Nc2ncc3c(n2)-c2ccc(Cl)cc2C(c2c(F)cccc2OC)=NC3)ccc1C(=O)O [alisertib]
In short: as §1

[8] = compound: COc1cc2nc(-c3cc(F)ccc3O)nc(N[C@@H]3CNC[C@H]3C(C)(C)O)c2cc1OC
In short: as §1

[9] = compound: COc1cc2ncnc(Nc3ccc(F)c(Cl)c3)c2cc1OCCCN1CCOCC1 [gefitinib]
In short: as §1

[10] = compound: CCN(CCCOc1ccc2c(Nc3cc(CC(=O)Nc4cccc(F)c4)[nH]n3)ncnc2c1)CCOP(=O)(O)O [barasertib]
In short: as §1

[11] = compound: CCCS(=O)(=O)Nc1ccc(F)c(C(=O)c2c[nH]c3ncc(-c4ccc(Cl)cc4)cc23)c1F [vemurafenib]
In short: as §1

[12] = compound: CN1CCN(CCOc2cc(OC3CCOCC3)c3c(Nc4c(Cl)ccc5c4OCO5)ncnc3c2)CC1 [saracatinib]
In short: as §1

[13] = compound: CNC(=O)c1ccc(Nc2ncc(C(F)(F)F)c(NCc3nccnc3N(C)S(C)(=O)=O)n2)cc1 [defactinib]
In short: as §1

[14] = compound: CNc1nc(-c2ccc3c(N)n[nH]c3c2)cc(N2C[C@@H](C(=O)NC3CCCCC3)CC[C@H]2C)n1
In short: as §1

[15] = compound: CC[C@@H]1C(=O)N(C)c2cnc(Nc3ccc(C(=O)NC4CCN(C)CC4)cc3OC)nc2N1C1CCCC1
In short: as §1

[16] = compound: CCn1c(C(=O)N(C2CC2)C2CC2)cc2c3c(ncn3C)c(Nc3cc(C)n(C)n3)nc21
In short: as §1

[17] = compound: CN1CCc2c(c3ccccc3n2Cc2ccc(C(=O)NO)cc2)C1 [Tubastatin A]
In short: as §1

[18] = compound: CNC(=O)C1=CC=CC=C1NC2=NC(=NC=C2Cl)NC3=C(C=C(C=C3)N4CCOCC4)OC
In short: as §1

[19] = compound: COC(=O)N[C@@H](C)CNc1nccc(-c2cn(C(C)C)nc2-c2cc(Cl)cc(NS(C)(=O)=O)c2F)n1 [encorafenib]
In short: as §1

[20] = compound: COC(=O)[C@H](CCSC)NC(=O)C1=C(C=C(C=C1)NC[C@H](CS)N)C2=CC=CC=C2
In short: as §1

Chain of UniProt Q96LT9 (Q96LT9 whole entry, looked up): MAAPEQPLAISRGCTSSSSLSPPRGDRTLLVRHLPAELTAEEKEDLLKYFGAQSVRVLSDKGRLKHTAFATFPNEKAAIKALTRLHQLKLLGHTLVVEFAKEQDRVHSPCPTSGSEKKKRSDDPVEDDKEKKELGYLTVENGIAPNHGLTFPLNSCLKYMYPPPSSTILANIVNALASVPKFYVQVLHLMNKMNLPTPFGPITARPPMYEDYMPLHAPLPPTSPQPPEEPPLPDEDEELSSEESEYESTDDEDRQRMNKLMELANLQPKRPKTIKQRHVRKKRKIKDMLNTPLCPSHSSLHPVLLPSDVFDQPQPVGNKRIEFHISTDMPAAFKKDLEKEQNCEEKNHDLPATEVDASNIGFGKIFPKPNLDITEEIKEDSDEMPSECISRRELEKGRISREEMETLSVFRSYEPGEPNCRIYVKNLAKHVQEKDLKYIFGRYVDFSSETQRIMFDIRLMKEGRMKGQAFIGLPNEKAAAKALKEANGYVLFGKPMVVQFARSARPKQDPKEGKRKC
Chain of UniProt Q99496 (Q99496 whole entry, looked up): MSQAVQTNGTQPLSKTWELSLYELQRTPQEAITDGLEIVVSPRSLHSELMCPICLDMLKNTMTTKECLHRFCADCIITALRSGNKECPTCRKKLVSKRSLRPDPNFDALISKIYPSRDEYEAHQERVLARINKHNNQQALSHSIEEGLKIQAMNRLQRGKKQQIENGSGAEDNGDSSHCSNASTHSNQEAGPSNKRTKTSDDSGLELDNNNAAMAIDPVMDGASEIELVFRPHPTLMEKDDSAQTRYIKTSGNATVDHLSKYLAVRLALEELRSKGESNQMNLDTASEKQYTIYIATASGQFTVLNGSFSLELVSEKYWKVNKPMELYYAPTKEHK
Chain of UniProt Q9UPW6 (Q9UPW6 whole entry, looked up): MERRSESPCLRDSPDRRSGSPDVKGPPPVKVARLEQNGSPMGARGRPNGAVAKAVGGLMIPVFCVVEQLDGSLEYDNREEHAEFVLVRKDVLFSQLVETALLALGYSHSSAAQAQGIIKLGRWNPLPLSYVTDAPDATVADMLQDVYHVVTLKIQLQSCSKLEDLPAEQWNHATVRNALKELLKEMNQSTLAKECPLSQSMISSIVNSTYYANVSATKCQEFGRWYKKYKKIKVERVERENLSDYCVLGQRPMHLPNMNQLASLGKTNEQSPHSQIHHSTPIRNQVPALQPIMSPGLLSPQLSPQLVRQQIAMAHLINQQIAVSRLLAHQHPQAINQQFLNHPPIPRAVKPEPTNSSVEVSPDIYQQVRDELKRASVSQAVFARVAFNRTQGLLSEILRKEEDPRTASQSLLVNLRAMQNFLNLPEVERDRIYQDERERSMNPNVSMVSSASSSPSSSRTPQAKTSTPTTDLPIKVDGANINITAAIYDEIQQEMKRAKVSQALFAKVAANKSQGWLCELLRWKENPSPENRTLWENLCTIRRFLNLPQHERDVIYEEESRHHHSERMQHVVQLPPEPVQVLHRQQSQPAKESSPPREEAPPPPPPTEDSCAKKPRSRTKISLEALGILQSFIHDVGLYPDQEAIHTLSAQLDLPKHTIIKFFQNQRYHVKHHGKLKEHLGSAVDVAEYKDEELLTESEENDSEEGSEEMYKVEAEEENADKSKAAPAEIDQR
Chain of UniProt Q9BXT8 (Q9BXT8 whole entry, looked up): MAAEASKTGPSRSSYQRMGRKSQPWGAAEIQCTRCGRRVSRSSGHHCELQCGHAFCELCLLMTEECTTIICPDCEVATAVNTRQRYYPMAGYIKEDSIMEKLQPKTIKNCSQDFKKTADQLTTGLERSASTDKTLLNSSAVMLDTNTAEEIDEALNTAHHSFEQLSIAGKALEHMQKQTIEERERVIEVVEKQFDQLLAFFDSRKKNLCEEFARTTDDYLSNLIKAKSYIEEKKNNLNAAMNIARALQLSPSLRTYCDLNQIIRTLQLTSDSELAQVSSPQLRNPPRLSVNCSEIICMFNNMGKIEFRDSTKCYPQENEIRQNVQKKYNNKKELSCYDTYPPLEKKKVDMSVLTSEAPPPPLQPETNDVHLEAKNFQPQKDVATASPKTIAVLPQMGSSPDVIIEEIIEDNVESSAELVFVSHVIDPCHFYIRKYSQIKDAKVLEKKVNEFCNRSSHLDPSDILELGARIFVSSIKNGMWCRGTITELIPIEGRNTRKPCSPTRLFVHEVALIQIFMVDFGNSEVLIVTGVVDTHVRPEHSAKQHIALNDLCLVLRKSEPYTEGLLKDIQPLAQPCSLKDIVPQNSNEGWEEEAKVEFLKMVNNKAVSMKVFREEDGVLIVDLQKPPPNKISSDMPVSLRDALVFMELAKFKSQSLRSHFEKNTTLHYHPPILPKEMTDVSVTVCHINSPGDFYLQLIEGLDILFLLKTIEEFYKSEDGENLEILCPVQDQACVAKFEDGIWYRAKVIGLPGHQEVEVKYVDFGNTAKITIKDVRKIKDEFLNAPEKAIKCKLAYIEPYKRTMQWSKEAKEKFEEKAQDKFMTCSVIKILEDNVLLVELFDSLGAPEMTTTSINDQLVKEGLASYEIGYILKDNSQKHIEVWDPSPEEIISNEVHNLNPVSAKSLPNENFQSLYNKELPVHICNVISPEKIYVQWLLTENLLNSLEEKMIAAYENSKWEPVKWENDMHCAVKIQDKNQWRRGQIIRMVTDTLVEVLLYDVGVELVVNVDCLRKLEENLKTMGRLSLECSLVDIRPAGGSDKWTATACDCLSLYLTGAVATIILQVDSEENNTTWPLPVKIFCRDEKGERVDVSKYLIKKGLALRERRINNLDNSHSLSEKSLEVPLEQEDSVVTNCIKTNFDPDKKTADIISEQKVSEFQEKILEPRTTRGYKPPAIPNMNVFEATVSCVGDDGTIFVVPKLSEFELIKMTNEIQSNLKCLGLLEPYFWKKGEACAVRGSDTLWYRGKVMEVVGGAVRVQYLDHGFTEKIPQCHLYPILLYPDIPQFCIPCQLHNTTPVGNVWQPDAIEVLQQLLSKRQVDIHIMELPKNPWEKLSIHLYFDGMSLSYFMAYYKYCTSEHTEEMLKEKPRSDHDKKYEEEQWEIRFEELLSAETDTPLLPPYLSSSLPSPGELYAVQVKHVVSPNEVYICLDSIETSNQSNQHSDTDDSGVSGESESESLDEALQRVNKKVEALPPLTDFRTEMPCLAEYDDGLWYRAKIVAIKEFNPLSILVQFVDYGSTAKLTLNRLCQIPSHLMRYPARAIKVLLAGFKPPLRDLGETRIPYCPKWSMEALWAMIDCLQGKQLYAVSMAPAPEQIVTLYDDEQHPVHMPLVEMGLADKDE
Chain of UniProt Q9Y225 (Q9Y225 whole entry, looked up): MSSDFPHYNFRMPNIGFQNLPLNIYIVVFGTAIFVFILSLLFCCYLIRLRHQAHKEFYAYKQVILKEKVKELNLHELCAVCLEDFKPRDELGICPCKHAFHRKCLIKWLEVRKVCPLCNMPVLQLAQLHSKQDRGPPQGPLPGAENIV
Chain of UniProt Q8WXA3 (Q8WXA3 whole entry, looked up): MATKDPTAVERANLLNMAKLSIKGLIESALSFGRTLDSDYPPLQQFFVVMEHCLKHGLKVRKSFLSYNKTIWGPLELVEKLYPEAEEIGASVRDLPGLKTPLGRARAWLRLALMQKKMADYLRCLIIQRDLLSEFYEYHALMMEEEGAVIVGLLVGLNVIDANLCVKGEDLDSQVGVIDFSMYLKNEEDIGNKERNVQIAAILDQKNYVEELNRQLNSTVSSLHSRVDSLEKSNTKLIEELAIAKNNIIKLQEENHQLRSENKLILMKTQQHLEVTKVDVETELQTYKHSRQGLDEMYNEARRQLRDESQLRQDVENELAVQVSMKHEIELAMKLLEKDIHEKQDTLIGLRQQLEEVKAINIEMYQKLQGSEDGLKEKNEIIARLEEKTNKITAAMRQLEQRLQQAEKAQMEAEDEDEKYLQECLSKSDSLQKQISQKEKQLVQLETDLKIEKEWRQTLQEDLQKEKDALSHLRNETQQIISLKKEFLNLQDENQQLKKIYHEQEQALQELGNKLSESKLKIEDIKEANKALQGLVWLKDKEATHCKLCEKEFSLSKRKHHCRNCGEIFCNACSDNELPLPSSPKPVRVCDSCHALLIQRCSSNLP
Chain of UniProt P19793 (P19793 whole entry, looked up): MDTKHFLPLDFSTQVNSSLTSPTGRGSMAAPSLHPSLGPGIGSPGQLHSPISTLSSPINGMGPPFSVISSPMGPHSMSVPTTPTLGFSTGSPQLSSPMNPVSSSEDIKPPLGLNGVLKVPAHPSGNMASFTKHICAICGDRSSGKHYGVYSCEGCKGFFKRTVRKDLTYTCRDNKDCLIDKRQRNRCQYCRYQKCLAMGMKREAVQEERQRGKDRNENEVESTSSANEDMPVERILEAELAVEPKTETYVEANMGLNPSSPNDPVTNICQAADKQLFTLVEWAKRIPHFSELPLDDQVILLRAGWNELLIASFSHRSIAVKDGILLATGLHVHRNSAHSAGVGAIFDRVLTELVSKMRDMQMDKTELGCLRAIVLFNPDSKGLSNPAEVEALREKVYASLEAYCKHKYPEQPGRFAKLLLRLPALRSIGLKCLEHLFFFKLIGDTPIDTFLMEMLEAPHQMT
Chain of UniProt Q7L0Q8 (Q7L0Q8 whole entry, looked up): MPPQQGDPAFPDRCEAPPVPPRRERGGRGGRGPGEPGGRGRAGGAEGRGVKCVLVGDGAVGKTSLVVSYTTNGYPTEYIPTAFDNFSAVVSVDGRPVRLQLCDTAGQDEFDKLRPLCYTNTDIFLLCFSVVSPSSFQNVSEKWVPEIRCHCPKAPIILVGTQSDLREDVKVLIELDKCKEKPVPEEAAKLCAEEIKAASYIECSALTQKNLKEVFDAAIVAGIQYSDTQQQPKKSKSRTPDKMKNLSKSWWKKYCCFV
Chain of UniProt Q9Y6D0 (Q9Y6D0 whole entry, looked up): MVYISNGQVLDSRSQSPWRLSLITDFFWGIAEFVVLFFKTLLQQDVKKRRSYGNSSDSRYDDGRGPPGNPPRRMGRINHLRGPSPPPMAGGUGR

Target | log2 fold change [1] | log2 fold change [2] | log2 fold change [3] | log2 fold change [4] | log2 fold change [5] | log2 fold change [6] | log2 fold change [7] | log2 fold change [8] | log2 fold change [9] | log2 fold change [10] | log2 fold change [11] | log2 fold change [12] | log2 fold change [13] | log2 fold change [14] | log2 fold change [15] | log2 fold change [16] | log2 fold change [17] | log2 fold change [18] | log2 fold change [19] | log2 fold change [20]
RBM45 (UniProt Q8IUH3) | 0.12 | -0.207 | 0.128 | -0.015 | 0.077 | 0.013 | -0.136 | 0.055 | -0.03 |  |  |  |  |  |  |  |  |  |  | 
RLIM (UniProt Q9NVW2) |  |  |  |  | -0.055 |  |  |  |  | 0.065 |  |  |  |  |  |  |  |  |  | 
SELENOK (UniProt Q9Y6D0) | -0.004 | 0.062 | -0.593 | 0.529 (active) |  | -0.169 | -0.018 | -0.025 | 0.006 | -0.022 | -0.034 | -0.021 | 0.123 | -0.001 |  |  |  |  |  | 
QSER1, A0A3B3IRW6 | 0.045 | -0.028 |  |  | -0.014 |  | 0.025 | -0.004 | -0.021 |  | -0.042 | -0.036 | 0.019 | -0.035 | -0.044 | 0.043 | -0.122 | 0.014 | 0.059 | 0.183
RNF2 (UniProt Q99496) |  |  | 0.557 (active) | -0.399 (active) | -0.002 | 0.359 | -0.125 |  | -0.038 |  | -0.03 | -0.004 | 0.034 | 0.018 | -0.03 | 0.061 | -0.008 | 0.067 | 0.054 | -0.076
SATB2 (UniProt Q9UPW6) | 0 | 0.007 | 0.074 | 0.016 | 0.032 | 0.047 | 0.024 | -0.008 | 0.01 |  | 0.002 | -0.026 | -0.022 | -0.031 | 0.023 | 0.009 | -0.096 | -0.019 | 0.053 | -0.022
RNF24 isoform 2 (UniProt Q9Y225) |  |  | 0.033 | -0.084 | 0.025 | 0.079 | -0.113 |  | -0.108 | 0.122 |  |  |  |  |  |  |  | 0.003 |  | 
RHOU (UniProt Q7L0Q8) | -0.059 | 0.008 | 0.173 | 0.015 | 0.036 | 0.007 | -0.014 | 0.024 | -0.017 |  | -0.04 | -0.027 | -0.073 | -0.17 | -0.122 | -0.006 | 0.005 | -0.036 | -0.088 | 0.164
RNF17 (UniProt Q9BXT8) | 0.022 | 0.066 | 0.113 | -0.421 | 0.046 | -0.006 |  | -0.057 |  | 0.133 |  | 0.257 |  | -0.183 | 0.099 | -0.035 | 0.079 | 0.096 | 0.061 | -0.032
RXRA (UniProt P19793) | -0.121 | 0.026 | -0.359 (active) | 0.13 | 0.013 | -0.019 | -0.117 | 0.018 | 0.043 |  |  | -0.093 |  | 0.072 |  | -0.061 | 0.138 | -0.06 |  | 
RNPC3 (UniProt Q96LT9) | -0.02 | 0.019 | -0.009 | -0.032 | -0.074 | 0.012 | 0.118 | 0.056 | -0.08 |  |  | -0.022 |  | 0.082 |  | -0.119 | -0.099 | -0.047 |  | 
RUFY2 isoform 1 (UniProt Q8WXA3) |  |  | -0.009 | -0.178 | 0.001 | 0.01 | 0.003 |  | 0.053 | -0.206 | 0.01 |  | 0.066 |  | 0.038 | -0.026 | 0.074 |  | 0.13 | -0.031

Reference: the supplement of paper PMC10849652
